Data as given in the supplement of paper PMC6555819.

Tested on: VDR:RXRa (NR concentration 270 nM, RXRa partner concentration 90 nM)
Assay: PBM binding z-score (relative to random genomic background probes); higher = stronger binding; sequences stand for … in GC…GCGATTGACAGCGTAGAATGAAGG
Protocol: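 Protein-binding microarray (Agilent 4x180K custom design, double-stranded 60-nt probes: 5' GC cap, 34-nt variable region, 24-nt constant primer region; full probe sequence given). Purified or IVT nuclear receptor:RXRα heterodimers (3:1 NR:RXRα, mostly 270:90 nM) or homodimers were incubated for 1 h in PBS with 2% milk and no ligand, then detected with Alexa488 antibodies. Fluorescence from o1-orientation probes (~5 replicates averaged) was converted to z-scores against 500 random hg19 background probes. Variable regions are seed direct-repeat (DR0–DR5) sites, all their single-nucleotide variants and half-site ablations.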

Sequence	PBM binding z-score
TGAATGAGGTTAAAGATCTGGGAACGTGGCGTCG	1.31
CCTACTGGGCCATCAGGTCATTGCTATCAACGTT	1.71
CGTCAAAGTTCAACTAAGGTAACGAAAAGCACGC	4.64
TCTTGTAGATCAATAGAGCTTAAGAAAGTGCGCT	-0.108
ACTATTAGTTGAGACAAGGGCAACCGATAGGTTG	0.191
CCTACTGGGCCAAAGGTCATTCATTCCAATGCTC	4.67
CTCGAAAGGTCGGTTGAGGTGATTATACGGATAA	3.1
ACTAATAGTTGAGACGAGGGCAACCGATAGGTTG	1.27
ACTCAAAGTTCAGGACGAGGTAACGTAAAGCACG	3.22
TCTTGTAGATCAATAGAGGTTAAGTAAGTGCGCT	2.65
TCTCGGTGGACACGAAAGGTCAGAGCTCGACATC	2.84
TGAATGAGGTTAAAGATCCGGGAACGTGGCGTCG	1.03
CGAACGAGGGCATGAGTTGACAGCAAATGCCGAT	1.2
ACTAGCAGGCCAAGGGTCAATCAAGATTAGTCCG	2.66
CGCGAAAGGTCGTGCTCAGGTGAGTATACCAAAC	3.57
CCGACCGGGGCAGAAAGGTTACCATACCATCCGG	1.5
GCTCCTAGGTCAACTGATGGTCAGCTAAAGCTCG	2.29
GTACCACGGTGAATAGGTCGTTGATGAGTAGGCG	-0.0883
AGAACGAGGGCATTGAGTTGATAGCACGGGTGGC	5.24
GCATATAGGTAATACAAGGGGAAAGTCCGATTGT	-0.0932

Sequence	PBM binding z-score
TCATATAGGTGAATGCTAGGTGAAAGTCCGATCT	0.699
TCTTGTAGATCAAGCAGGTTAAGAACGCCTGAGT	0.768
CCTAGTAGGCCAGGGTCACTCAAGCATTTCGCTT	2.7
CCCACTGGGCCAAGGTCATTGATCAGTCAAAGCA	2.94
TATAGTTGGTCAAAGGTCACACACTCGAAATGCG	5.53
CCTTACGGGTCACTGTCAGGTTATAGCATTTGGA	3.87
CGTCCAAGGTCAAGGACAGTGAAAGAGACTCGAA	3.75
TCTAGTTGGTCACGGAGGTCACACCCGACGGGTA	5.67
AATACATGGTCACTAGGCCAGAGTAGGTACGAAT	-0.0294
CGTCCAACGTCAATGCTAGGTCAGTGAAAGCATT	0.103
TCTATTAGTTGATAAGGGCAACCGAAACAGCGGA	0.713
CCGACCGGGGCAAAGGTTACCATACTCAGTACGA	2.06
GCTCGGAGGACAAGGTCAGAGCATTGTCCGTAGA	1.5
ATATGAAGGTTACATCCGGGTCATTCAGGCTATG	4.85
ACTCGTAGGACAAAGGTCAGAGCTACGCCAGTGA	2.89
CGAACTAGGTCAACCAGGACAGTGAATACATTGA	4.96
TCGAGTAGATTACCAATGGGGCATTCAGCTTTCT	-0.414
CGAACTCGGTCAAGGACAGTGAATCTCCGCACGC	0.0619
GCTATTAGTTGAAAGGGTAACCGAATGATTCTCG	0.289
CAAAGTAGGTCACAGAGGTCAAAGTCCGTGCGTA	7.99
